Structures can show the parent of a compound that is named as a salt. ± gives the standard deviation.
What was measured:
Jurkat [1] = experiment: mean cell size (FSC-A) relative to DMSO control (fraction of control); higher = larger cells; conditions: 48 h
Summary of the method: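 Jurkat cells seeded at 600 cells/µl were incubated 1 h, then exposed for 48h to the Enzo Screen-Well FDA Approved Drug Library v2.0 at 25µM in 0.9% (v/v) final DMSO. Drugs that cut counts below 20% of controls were diluted 10-fold and retested, down to 25nM. Cell count and mean cell size (forward scatter area) were read on an Accuri C6 flow cytometer, relative to solvent-only controls. Plates held 6-12 controls; values are means of 3 biological replicates.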

Jurkat [2] = experiment: cell count relative to DMSO control (fraction of control); higher = more cells (less growth inhibition); conditions: 48 h

SMILES	mean cell size (Jurkat [1])	cell count (Jurkat [2])
O=c1n(CCCN2CCN(c3cccc(Cl)c3)CC2)nc2ccccn12 [Trazodone·HCl] (concentration: 25 µM)	0.967 ± 0.045	0.878 ± 0.048
NC(=O)NO [Hydroxyurea] (concentration: 25 µM)	0.958 ± 0.017	1.06 ± 0.099
O=C(O)P(=O)(O)O [Foscarnet·Na (Sodium Phosphonoformate Tribasic Hexahydrate)] (concentration: 25 µM)	0.936 ± 0.065	0.59 ± 0.027
CC(=O)Oc1ccccc1C(=O)O [Aspirin (Acetylsalicylic Acid)] (concentration: 25 µM)	0.9355 ± 0.0074	0.97 ± 0.082
CC(C)(C(=O)c1cccnc1)c1cccnc1 [Metyrapone] (concentration: 25 µM)	1.04 ± 0.058	0.924 ± 0.079
Nc1nc(N)c2nc(-c3ccccc3)c(N)nc2n1 [Triamterene] (concentration: 25 µM)	1.21 ± 0.038	0.398 ± 0.082
CNC(=C[N+](=O)[O-])NCCSCc1csc(CN(C)C)n1 [Nizatidine] (concentration: 25 µM)	0.976 ± 0.011	0.809 ± 0.02
Cc1nnc(SCC2=C(C(=O)O)N3C(=O)[C@@H](NC(=O)Cn4cnnn4)[C@H]3SC2)s1 [Cefazolin·Na] (concentration: 25 µM)	0.964 ± 0.048	0.768 ± 0.013
Cc1[nH]c(=O)c(C#N)cc1-c1ccncc1 [Milrinone] (concentration: 25 µM)	0.919 ± 0.051	0.361 ± 0.085
CNS(=O)(=O)CCc1ccc2[nH]cc(C3CCN(C)CC3)c2c1 [Naratriptan·HCl] (concentration: 25 µM)	0.95 ± 0.019	0.951 ± 0.065
Cc1cccc(CN2CCN(C(c3ccccc3)c3ccc(Cl)cc3)CC2)c1 (stereo not given) [Meclizine Dihydrochloride] (concentration: 25 µM)	0.965 ± 0.024	0.703 ± 0.088
Nc1nnc(-c2cccc(Cl)c2Cl)c(N)n1 [Lamotrigine] (concentration: 25 µM)	1.01 ± 0.028	0.734 ± 0.16
NC[C@H](O)c1ccc(O)c(O)c1 [Norepinephrine Bitartrate Monohydrate] (concentration: 25 µM)	0.967 ± 0.024	0.658 ± 0.17
CN(C)C(=N)NC(=N)N [Metformin·HCl] (concentration: 25 µM)	0.954 ± 0.067	0.66 ± 0.18
CC(=O)OCC(=O)[C@@]12OC(C)(C)O[C@@H]1C[C@H]1[C@@H]3C[C@H](F)C4=CC(=O)C=C[C@]4(C)[C@@]3(F)[C@@H](O)C[C@@]12C [Fluocinonide] (concentration: 25 µM)	0.944 ± 0.027	0.551 ± 0.03
N=C(N)NC(=O)Cc1c(Cl)cccc1Cl [Guanfacine·HCl] (concentration: 25 µM)	0.956 ± 0.059	0.695 ± 0.13
CNS(=O)(=O)Cc1ccc2[nH]cc(CCN(C)C)c2c1 [Sumatriptan Succinate] (concentration: 25 µM)	0.955 ± 0.031	0.738 ± 0.1
CN1CCc2cccc3c2[C@H]1Cc1ccc(O)c(O)c1-3 [Apomorphine·HCl Hemihydrate] (concentration: 2.5 µM)	1.031 ± 0.0071	0.444 ± 0.071
CC(S)C(=O)NCC(=O)O (stereo not given) [Tiopronin] (concentration: 25 µM)	0.956 ± 0.016	0.864 ± 0.17
O=C1C(=O)c2ccccc2C(O)=C1C1CCC(c2ccc(Cl)cc2)CC1 (stereo not given) [Atovaquone] (concentration: 25 µM)	0.91 ± 0.015	0.462 ± 0.039
Clc1ccccc1C(c1ccccc1)(c1ccccc1)n1ccnc1 [Clotrimazole] (concentration: 25 µM)	0.92 ± 0.04	0.591 ± 0.05
COc1ccc2c3c1O[C@H]1C[C@@H](O)C=C[C@@]31CCN(C)C2 [Galantamine·HBr] (concentration: 25 µM)	0.976 ± 0.01	0.701 ± 0.14
CCN(CC)CCOc1ccc(C(=C(Cl)c2ccccc2)c2ccccc2)cc1 [Clomiphene Citrate] (concentration: 25 µM)	0.897 ± 0.013	0.793 ± 0.056
CC#C[C@]1(O)CC[C@H]2[C@@H]3CCC4=CC(=O)CCC4=C3[C@@H](c3ccc(N(C)C)cc3)C[C@@]21C [Mifepristone] (concentration: 25 µM)	0.903 ± 0.021	0.424 ± 0.054
Nc1nc(NC2CC2)c2ncn([C@H]3C=C[C@@H](CO)C3)c2n1 [Abacavir Sulfate] (concentration: 25 µM)	1.1 ± 0.033	0.858 ± 0.15
CN1CCCC(n2nc(Cc3ccc(Cl)cc3)c3ccccc3c2=O)CC1 (stereo not given) [Azelastine·HCl] (concentration: 25 µM)	0.923 ± 0.037	0.457 ± 0.02
CC(=O)OC(C)C[N+](C)(C)C (stereo not given) [Methacholine Chloride] (concentration: 25 µM)	1.05 ± 0.022	0.921 ± 0.049
CN1CCC(=C2c3ccccc3CC(=O)c3sccc32)CC1 [Ketotifen Fumarate] (concentration: 25 µM)	0.96 ± 0.017	0.856 ± 0.071

SMILES	mean cell size (Jurkat [1])	cell count (Jurkat [2])
OCCOCCN1CCN(C2=Nc3ccccc3Sc3ccccc32)CC1 [Quetiapine Fumarate] (concentration: 25 µM)	0.929 ± 0.035	0.534 ± 0.17
CC(C(=O)O)c1cccc(Oc2ccccc2)c1 (stereo not given) [Fenoprofen Calcium] (concentration: 25 µM)	0.901 ± 0.05	0.314 ± 0.15
O=C(O)COCCN1CCN(C(c2ccccc2)c2ccc(Cl)cc2)CC1 (stereo not given) [Cetirizine 2HCl] (concentration: 25 µM)	0.962 ± 0.032	1.01 ± 0.12
Clc1ccc(CO/N=C(\Cn2ccnc2)c2ccc(Cl)cc2Cl)c(Cl)c1 [Oxiconazole Nitrate] (concentration: 25 µM)	0.933 ± 0.016	0.87 ± 0.18
C[C@H](CS)C(=O)N1CCC[C@H]1C(=O)O [Captopril] (concentration: 25 µM)	0.951 ± 0.029	1.01 ± 0.099
CCOC(=O)c1ccc(C#Cc2ccc3c(c2)C(C)(C)CCS3)nc1 [Tazarotene] (concentration: 25 µM)	0.894 ± 0.021	0.698 ± 0.18
CO[C@H]1C[C@@H]2CC[C@@H](C)[C@@](O)(O2)C(=O)C(=O)N2CCCC[C@H]2C(=O)O[C@H]([C@H](C)C[C@@H]2CC[C@@H](O)[C@H](OC)C2)CC(=O)[C@H](C)/C=C(\C)[C@@H](O)[C@@H](OC)C(=O)[C@H](C)C[C@H](C)/C=C/C=C/C=C/1C [Sirolimus (Rapamycin)] (concentration: 2.5 µM)	0.7581 ± 0.0033	0.626 ± 0.074
CC(=O)Nc1ccc(O)cc1 [Acetaminophen] (concentration: 25 µM)	1.03 ± 0.037	0.891 ± 0.031
COCCc1ccc(OCC(O)CNC(C)C)cc1 (stereo not given) [Metoprolol Tartrate] (concentration: 25 µM)	0.935 ± 0.026	1.02 ± 0.11
C=CC[N+]1([C@H]2C[C@H]3[C@@H]4CC[C@H]5C[C@H](O)[C@@H](N6CCOCC6)C[C@]5(C)[C@H]4CC[C@]3(C)[C@H]2OC(C)=O)CCCC1 [Rocuronium Bromide] (concentration: 25 µM)	0.952 ± 0.043	0.337 ± 0.086
COc1ccc2c(c1)c(CC(=O)O)c(C)n2C(=O)c1ccc(Cl)cc1 [Indomethacin] (concentration: 25 µM)	0.971 ± 0.046	0.482 ± 0.087
CC(C)NCC(O)COc1ccc(CC(N)=O)cc1 (racemic) [(±)-Atenolol] (concentration: 25 µM)	0.836 ± 0.018	1.14 ± 0.087
NC(=O)c1ncn([C@@H]2O[C@H](CO)[C@@H](O)[C@H]2O)n1 [Ribavirin] (concentration: 25 µM)	0.9983 ± 0.0034	0.625 ± 0.077
O=C(O)Cc1ccccc1Nc1c(Cl)cccc1Cl [Diclofenac·Na Salt] (concentration: 25 µM)	0.978 ± 0.039	0.725 ± 0.073
CO/N=C(\C(=O)N[C@@H]1C(=O)N2C(C(=O)[O-])=C(C[N+]3(C)CCCC3)CS[C@H]12)c1csc(N)n1 [Cefepime·HCl Hydrate] (concentration: 25 µM)	1.02 ± 0.046	0.826 ± 0.045
CCOC(=O)[C@H](CCc1ccccc1)N[C@@H](C)C(=O)N1[C@H](C(=O)O)C[C@H]2CCCC[C@@H]21 [Trandolapril] (concentration: 25 µM)	0.973 ± 0.044	0.924 ± 0.12
CN(C)CCc1c[nH]c2ccc(Cn3cncn3)cc12 [Rizatriptan Benzoate] (concentration: 25 µM)	1.02 ± 0.039	0.844 ± 0.01
CN1C(=O)CC(C)(c2ccccc2)C1=O (stereo not given) [Methsuximide] (concentration: 25 µM)	1.03 ± 0.03	0.752 ± 0.068
NC[C@H]1CC[C@H](C(=O)O)CC1 [Tranexamic Acid] (concentration: 25 µM)	0.961 ± 0.051	0.542 ± 0.14
Cn1c2ncnc-2c(O)n(C)c1=O [Oxtriphylline] (concentration: 25 µM)	0.953 ± 0.021	0.761 ± 0.13
Cn1c(=O)c2c(ncn2CC(O)CO)n(C)c1=O (stereo not given) [Dyphylline] (concentration: 25 µM)	0.966 ± 0.022	0.81 ± 0.037
COc1ccc(CCN(C)CCCC(C#N)(c2ccc(OC)c(OC)c2)C(C)C)cc1OC (stereo not given) [Verapamil·HCl] (concentration: 25 µM)	0.939 ± 0.025	0.756 ± 0.042
Cc1nc2n(c(=O)c1CCN1CCC(c3noc4cc(F)ccc34)CC1)CCCC2O (stereo not given) [Paliperidone] (concentration: 25 µM)	0.985 ± 0.043	1.06 ± 0.063
C[N+](C)(C)CCOC(=O)CCC(=O)OCC[N+](C)(C)C [Succinylcholine Chloride·2H2O] (concentration: 25 µM)	0.943 ± 0.014	0.908 ± 0.081
Cc1cn([C@H]2C=C[C@@H](CO)O2)c(=O)[nH]c1=O [Stavudine] (concentration: 25 µM)	1.04 ± 0.06	0.764 ± 0.071
C[N+](C)(C)CCOC(N)=O [Carbachol (Carbamylcholine ) Chloride] (concentration: 25 µM)	0.962 ± 0.019	1.13 ± 0.12
C=CC1=C(C(=O)O)N2C(=O)[C@@H](NC(=O)/C(=N\O)c3csc(N)n3)[C@H]2SC1 [Cefdinir] (concentration: 25 µM)	0.976 ± 0.059	0.765 ± 0.12
